Screens: PubChem BioAssay, National Center for Advancing Translational Sciences (NCATS)
Marburg entry inh: blocks Marburg virus binding to or entry into cells. Marburg virus pseudotyped entry inhibition, cell reporter. Potency, µM (series often up to 37.8 µM), for the others: top-dose activity change, negative = inhibition, hits mostly inhibitors. 300,000 compounds, 1.8% hits. AID 540276; calls by dose curve; tested in HEK293 cells; further: potency means the concentration at half of the fitted maximal effect; on the % scale 0 is the no-effect control and ±100 the full control effect
SARS PLP yeast: blocks SARS-CoV papain-like protease in a yeast assay; 330,000 compounds, 0.19% hits; AID 485353; Potency, µM (highest dose often 32.9 µM), for inactives: at the highest dose activity, positive = growth rescue, most hits filed as activators; S. cerevisiae expressing SARS-CoV PLpro, growth rescue; calls by dose curve; further: potency means the concentration at half of the fitted maximal effect; 0% is about no effect; nearly all actives have a fitted effect of over 55% in size
Lassa entry inh: Lassa virus entry inhibition; 300,000 compounds, 1.2% hits; Lassa virus pseudotype entry inhibition, cell reporter; Potency, µM (highest dose often 37.9 µM), for the others: at the top dose activity change, negative = inhibition, actives largely listed as inhibitors; calls by dose curve; tested in HEK293 cells; further: potency means the concentration at half of the fitted maximal effect; on the % scale 0 is the no-effect control and ±100 the full control effect; nearly all actives have a fitted effect of over 50% in size
FMDV antiviral: foot and mouth disease virus antiviral activity | FMDV antiviral cell-based qHTS | Potency, µM (top dose mostly 57.9 µM), for the others: at the highest dose activity change, negative = inhibition, usual class: inhibitors | 410,000 compounds, 1.2% hits; calls by dose curve; tested in HEK293T cells; further: read-out not given here; potency means the concentration at half of the fitted maximal effect; on the % scale 0 is the no-effect control and ±100 the full control effect; nearly all actives have a fitted effect of over 45% in size
HCV inhibitor: blocks hepatitis C virus | Huh7.5.1 HCVcc-Cre infection, luciferase reporter, 44 h | Potency, µM (highest dose often 41.8 µM), inactives show top-dose activity change, negative = inhibition, usual class: inhibitors | 340,000 compounds, 3.4% hits; active means well fitted inhibition curve with a large enough effect; inconclusive means small, poorly fitted or top-dose-only effect, or another doubt; inactive means no such curve, though single readings can be large or run the other way; further: potency means the concentration at half of the fitted maximal effect; on the % scale 0 is the no-effect control and ±100 the full control effect
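Luciferase read-out (15 sec integration) after a 15 min room-temperature substrate step quantifies HCVcc-Cre infection. Cells, 1,000 per well, had compound added 4 h post-plating, then virus at ~0.5 moi, and were cultured 44 h.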
HCMV inh: inhibitors of human cytomegalovirus. HFF cells, HCMV-luciferase reporter, 72 h; hits give low values. activity change, negative = inhibition, % at 57.5 µM. 410,000 compounds, 4.5% hits; in the data active means activity change below about -60%; inconclusive means no clear call, values can overlap the other calls; inactive means above about -39%; further: on the % scale 0 is the no-effect control and ±100 the full control effect
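Two-dose cell screen: HFF monolayers treated with compounds and infected with luciferase-expressing HCMV at 1 PFU/cell, 72 h at 37C, then lysed for luciferase measurement.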
An asterisk follows results filed as active; ? = inconclusive; . = no result shown; + = active, no number; [ ] = remark or other dose. A selection: hits, their analogues and other compounds. The true share with any hit is near 8%.

SMILES	Marburg entry inh	SARS PLP yeast	Lassa entry inh	FMDV antiviral	HCV inhibitor	HCMV inh
Cc1ncc2c(c1CNC(=O)c1cncs1)CCN(C(=O)c1csc(-c3cccs3)n1)C2	.	.	.	-4%	.	.
CCc1ccc(C2C(=O)c3ccccc3C2=O)cc1	?	.	-18%[46.1 µM]	10%	-4%	8
CN(CC(=O)Nc1ccccc1Cl)C(=O)c1cccc(S(=O)(=O)N2CCN(Cc3ccccc3)CC2)c1	?	9%	?	?	?	-80*
COc1ccc(CCCC(=O)N/N=C/c2cccc(OC)c2O)cc1C	?	4%	?	-20%	?	-99*
COc1ccc(CN2CCOc3ccc(CN4CCC(Oc5cccnc5)CC4)cc3C2)cc1	.	.	.	-24%	.	.
CCN(CC)CCCNC(=O)C1CCN(S(C)(=O)=O)CC1	.	.	?	-6%	.	-16
COc1ccc(Br)cc1Cn1nnc(C(=O)Nc2cccc(SC)c2)c1N	0%[46.1 µM]	.	?	-39%	.	-24
COc1ccc(-c2csc(C(C)(O)c3cccnc3)n2)cc1 (stereo not given)	.	.	.	0%	.	-69*
CCCOc1ccccc1C(=O)N1CCCCC1CCN1CCCCC1 (stereo not given)	?	.	6%[46.1 µM]	3%	.	-70*
CCN(c1ccccc1)S(=O)(=O)c1ccc(Cl)c(NC(=O)CN2CCCCCC2)c1	?	0%	?	?	14µM*	?
CC(C)CC(NC(=O)CCl)c1ccccc1 (stereo not given)	-29%	14%	-16%	-14%	5%	?
CC1(C)C(=O)OC(c2cc(Br)ccc2O)C(C)(C)C1=O (stereo not given)	-5%	11%	-2%	35µM*	13%	?
CN(CCO)C(=O)c1nc[nH]c1C(=O)N1CCN(c2ccccc2)CC1	.	.	.	.	.	-3
Oc1ccc(CN2CCN(Cc3ccccc3)CC2)c2cccnc12	-13%	-3%	?	-7%	10µM*	52
COc1ccc(CNCCC(c2ccc(F)cc2)c2ccc(OC(C)C)cc2)cc1OC (stereo not given)	?	-8%	?	-1%	?	-97*
Cc1cc2c(c(=O)o1)[C@H](CC(C)C)C(C#N)=C(N)O2	5%	.	.	.	.	.
COc1ccc(-c2csc(NC(=O)c3c(OC)cccc3OC)n2)cc1	-20%	12%	-1%	0%	?	-16
Clc1ccc(CSc2nc3ccncc3[nH]2)cc1	.	-26%	.	-59%	-11%	68
Cc1ccsc1CN(C(=O)c1ccc(OCC(C)C)cc1)C1CCS(=O)(=O)C1 (stereo not given)	3%[46.1 µM]	.	8.9µM*	-11%	.	56
Cc1ccc(NC(=S)Nc2ccc(S(=O)(=O)N3CCOCC3)cc2)cc1S(=O)(=O)N1CCOCC1	-1%[46.1 µM]	2%	11µM*	-6%	-76%	?
CCCCNC(=O)CCCN1C(=O)c2ccccc2Sc2ncccc21	.	.	-3%[46.1 µM]	-4%	.	-10
O=C(/C=C/c1ccccc1)Nc1cc(-c2nc3ccccc3o2)ccc1Cl	.	.	12%[46.1 µM]	55%	.	44
CCCCOc1ccc(C(=O)NCc2nnnn2-c2ccc(C)c(C)c2)cc1	.	.	-25%[46.1 µM]	-1%	.	102
COc1ccccc1NC(=O)c1ccc(-c2nc(COc3ccc(C)cc3)c(C)o2)cc1	.	.	-13%[46.1 µM]	?	.	?
COc1ccc(C2NC(=O)NC(C)=C2C(=O)Nc2cc(C)cc(C)c2)c(OC)c1 (stereo not given)	?	.	-3%[46.1 µM]	-15%	.	11
SMILES	Marburg entry inh	SARS PLP yeast	Lassa entry inh	FMDV antiviral	HCV inhibitor	HCMV inh
COc1cc(NC(=O)CSc2nnc3ccccn23)cc(OC)c1	.	-6%	.	-8%	9%	41
Cc1sc2ccccc2c1CC1=NCCN1	?	1%	13%	?	3.2µM*	-31
CCOc1cnc(-c2c(-c3c(Cl)cccc3Cl)noc2C)o1	?	0%	?	-19%	-19%	-61*
CCS(=O)c1ccccc1C(=O)OCC(=O)Nc1cccc(S(=O)(=O)N2CCCCC2)c1 (stereo not given)	.	0%	.	?	10µM*	-8
COc1cc(NC(=O)c2cnc(N)s2)cc(C(=O)Nc2cccc(C(F)(F)F)c2)c1	.	3%	.	-2%	?	-31
COC(=O)[C@]1(C#N)[C@H](C)C(=O)N(C(C)C)[C@@H]1c1ccc(OC)cc1	.	.	.	.	.	5
CCC(C)(C)NC(=O)Nc1cc(Cl)ccc1OC	-12%	3%	3%	2%	?	-61*
COc1ccc(OC)c(Nc2cc(C)nc3ccc(C)cc23)c1	?	.	?	?	22µM*	-13
Cc1ccc(S(=O)(=O)c2c(C)nn(C(C)(C)C)c2OC(=O)c2cccs2)cc1	?	-15%	13µM*	?	?	-25
CCOC(=O)c1ccc(N2C(=O)c3n[nH]c(-c4cccs4)c3C2c2cccc(F)c2)cc1 (stereo not given)	?	.	?	?	.	5
Cc1cc(N2CCCC2)nc2ccc(NC(=S)NCCCN3CCC(C)CC3)cc12	?	0%	?	-15%	10µM*	-88*
CC(C)c1cnc2c(c1SCc1cccc(C(F)(F)F)c1)c(=O)n(C)c(=O)n2C	.	.	16%[46.1 µM]	?	.	-38
Nc1cc(C(F)(F)F)cc([N+](=O)[O-])c1N	.	3%	.	-12%	?	44
COc1ccc(OC)c2sc(N3CCN(C(=O)c4ccc5c(c4)CCCC5)CC3)nc12	.	.	-12%[46.1 µM]	-6%	.	-3
O=C1CC(c2ccc(O)cc2)Oc2cc(O)cc(O)c21 (stereo not given)	15%	1%	0%	-17%	-5%	28
c1ccc(COc2ccc(Oc3nc(N4CCCCC4)nc(N4CCOCC4)n3)nn2)cc1	?	-7%	5.8µM*	-20%	4%	19
CC1CN(Cc2csc(-c3ccc(Cl)cc3)n2)CC(C)O1 (stereo not given)	?	-5%	-10%[46.1 µM]	-16%	11µM*	?
Cc1cccc(C)c1Nc1c(-c2ccccn2)nc2ccccn12	.	-25%	.	-29%	10µM*	-97*
CC(C)(C)C(=O)c1cn(CC(=O)O)c2ccccc12	19%[46.1 µM]	-2%	?	7%	10µM*	-8
CCc1nc2ccccc2c(C(=O)OCc2nc3ccccc3c(=O)[nH]2)c1C	3.5µM*	-13%	?	-21%	?	12
COc1cccc(-c2nc(-c3ccccc3)no2)c1	?	-3%	14µM*	3%	-6%	285
CCc1nn(C(C)C(=O)NCCN2CCN(c3cccc(C)c3C)CC2)c(=O)c2cc3occc3n12 (stereo not given)	?	1%	-13%	28µM*	1.8µM*	-11
CC(C)Cc1ccc(C2=CSC3=NCCN23)cc1	?	.	?	-16%	11µM*	22
